Compound activity (PubChem)
A selection: hits, their analogues and other compounds. The true share with any hit is near 5.9%.
Rtt109 Vps75: C. albicans Rtt109 histone acetyltransferase inhibition; Q5AAJ8; purified Rtt109/Vps75, ThioGlo CoA-SH fluorescence, 4 h; inhibition, % at 34.9 µM; actives 0.16% (n = 330,000);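 active = inhibition of at least 50% in every replicate; inconclusive = best replicate reaches 50% inhibition but some replicates fall short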
ALR H2O2 inh: blocks human ALR sulfhydryl oxidase activity; P55789; purified ALR, DTT oxidation, H2O2 HRP-luminol luminescence; inhibition, % (test concentration not listed); actives 3.8% (n = 290,000);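 active = mean replicate inhibition above about 79%, with every replicate also reaching it, limit read from the data; inconclusive = only one of the two criteria met; inactive = mean below limit and not every replicate reaching it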
PRMT1 inh: blocks human protein arginine methyltransferase 1; Q99873; recombinant PRMT1, activity-based probe fluorescence polarization; inhibition, % at 2.79 µM; actives 1.3% (n = 370,000); AID 652257;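 active = inhibition above about 21% made by adding two undisclosed values, limit read from the data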
ABHD5 PLIN5 PPI: blocks binding of human ABHD5 to perilipin-5; Split G. princeps luciferase complementation, luminescence, 4 h; actives 0.78% (n = 360,000); Q00G26+Q8WTS1; AID 602281; inhibition, % at 4 µM;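 active = inhibition above the mean inhibition across every tested compound plus 3 SD, cut at about 22% in these data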;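 note: 0% = DMSO only wells and the 100% control is not disclosed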
LANA-H2A inh: blocks KSHV LANA binding to histone H2A/H2B; inhibition, % (concentration not given with the values); cell-free LANA-H2A/H2B peptide, fluorescence polarization; AID 2629; actives 0.6% (n = 320,000); Q9QR71; in the data active = inhibition mostly above about 10%, no sharp cut-off; inactive = mostly below about 6.7%
rCAG binder: binds r(CAG) RNA repeats; r(CAG) RNA repeat, TO-PRO-1 dye displacement fluorescence; inhibition, % at 3 µM; actives 1.3% (n = 370,000); AID 651821;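 active = inhibition above the plate cutoff, the mean of all test compounds on that plate plus 3 SD, cut at about 35% in these data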;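 note: 0% = DMSO alone and 100% = 100 µM mitoxantrone as full dye displacement; higher means more dye released from RNA so lower well fluorescence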
* = called active by the depositor.

Cc1ccc(S(=O)(=O)NNC(=O)c2cc3cc4ccccc4nc3s2)cc1 was read as Rtt109 Vps75 19, ALR H2O2 inh 13, PRMT1 inh 2, ABHD5 PLIN5 PPI -5, LANA-H2A inh 1 and rCAG binder 36*.
For Cc1ccc(NC(=O)CN2C(=O)N/C(=C/c3cccn3-c3ccc(C(=O)O)cc3)C2=O)cc1 the results were Rtt109 Vps75 14, ALR H2O2 inh 97*, PRMT1 inh 30*, ABHD5 PLIN5 PPI 20, LANA-H2A inh 1 and rCAG binder 56*.
`CCN(CC)c1ccc(-n2c(C)cc(C=O)c2C)cc1` gave Rtt109 Vps75 1, ALR H2O2 inh 98*, PRMT1 inh -2, ABHD5 PLIN5 PPI -1, LANA-H2A inh 3 and rCAG binder -7.
`O=C(CSCc1nc2ccccc2[nH]1)Nc1ccc2ccccc2c1` gave Rtt109 Vps75 -2, ALR H2O2 inh 99*, PRMT1 inh 3, ABHD5 PLIN5 PPI -3, LANA-H2A inh -2 and rCAG binder 5.
`CC(C)=CC(=O)N1CCC(Oc2cccc(C(=O)NCc3ccccn3)c2)CC1` gave PRMT1 inh 8, ABHD5 PLIN5 PPI 6 and rCAG binder -2.
For COC(=O)Cc1[nH]nc2c1C(c1ccc(O)c(OC)c1)C(C#N)=C(N)O2 (centres undefined) the results were Rtt109 Vps75 8, ALR H2O2 inh 99*, PRMT1 inh 3, ABHD5 PLIN5 PPI 5, LANA-H2A inh -2 and rCAG binder 4.
Screening COc1ccc(/C=C/c2c(-c3ccc(OC)cc3)oc3ccc(-c4ccc(OC)cc4)cc23)cc1 returned Rtt109 Vps75 2, ALR H2O2 inh 0, PRMT1 inh -1, ABHD5 PLIN5 PPI -4, LANA-H2A inh -5 and rCAG binder 4.
Screening Cc1nn(C)c(C(=O)N/N=C/c2ccccc2)c1[N+](=O)[O-] returned Rtt109 Vps75 -1, ALR H2O2 inh -3, PRMT1 inh -1, ABHD5 PLIN5 PPI 0, LANA-H2A inh 2 and rCAG binder 9.
CCOc1ccccc1NC(=S)N1CCN(c2ccc(O)cc2)CC1 was read as Rtt109 Vps75 6, ALR H2O2 inh 99*, PRMT1 inh -1, ABHD5 PLIN5 PPI 4, LANA-H2A inh -1 and rCAG binder 5.
Screening Nc1oc2ccccc2c1C(=O)Cc1ccccc1O[C@@H]1O[C@H](CO)[C@@H](O)[C@H](O)[C@H]1O returned Rtt109 Vps75 -5, ALR H2O2 inh 90*, PRMT1 inh -2, ABHD5 PLIN5 PPI 4, LANA-H2A inh -3 and rCAG binder -1.
Cc1ccc(S(=O)(=O)NCC(=O)OCC(=O)N2CC(C)OC(C)C2)cc1 (centres undefined) was read as Rtt109 Vps75 12, ALR H2O2 inh -1, PRMT1 inh -1, ABHD5 PLIN5 PPI 2, LANA-H2A inh 3 and rCAG binder -2.
`COc1ccccc1Nc1nc(Cl)nc(NC(C)(C)C)n1` gave Rtt109 Vps75 3, PRMT1 inh -1, ABHD5 PLIN5 PPI -7, LANA-H2A inh -5 and rCAG binder -5.
For COCC1CCN(C(=O)c2ccc3oc(C(C)C)nc3c2)C1 (centres undefined) the results were PRMT1 inh 4, ABHD5 PLIN5 PPI 5 and rCAG binder 1.
CC1(C)Cc2ccccc2/C(=C/C(=O)N2CCCCCC2)N1 was read as Rtt109 Vps75 -2, ALR H2O2 inh 9, PRMT1 inh 22*, ABHD5 PLIN5 PPI 0, LANA-H2A inh 0 and rCAG binder -9.
For CC(=O)C1=CCC(c2cccc3ccccc23)N(S(=O)(=O)c2ccc(C)cc2)C1 (centres undefined) the results were PRMT1 inh 7, ABHD5 PLIN5 PPI -6 and rCAG binder 3.
`O=C(NCc1ccc2c(c1)OCO2)OCc1ccccc1` gave PRMT1 inh 6, ABHD5 PLIN5 PPI -2 and rCAG binder 0.
`CCOC(=O)C1=C(CSc2nc3c(cc2C#N)CN(C)CC3)OC(N)=C(C#N)C1c1ccc(F)cc1` (centres undefined) gave Rtt109 Vps75 27, ALR H2O2 inh -9, PRMT1 inh 10, ABHD5 PLIN5 PPI -5, LANA-H2A inh 0 and rCAG binder 50*.
Screening C=CCCC1CN(Cc2ccc(OC)cc2)S(=O)(=O)c2c(Oc3ccc(C)cc3)cccc2O1 (centres undefined) returned PRMT1 inh -2 and rCAG binder 9.
`Cc1ccc2nc(SCC(=O)NCCCN3CCCC3=O)[nH]c2c1` gave Rtt109 Vps75 3, PRMT1 inh 6, ABHD5 PLIN5 PPI -6, LANA-H2A inh -3 and rCAG binder 1.
For Cn1c(SCC(=O)Nc2ccc(N3CCOCC3)c(Cl)c2)nnc1-c1ccccc1 the results were ALR H2O2 inh 42 and LANA-H2A inh 40*.
Cc1cccc(C(=O)Nc2nc3ncccn3c2-c2ccccc2)c1 was read as PRMT1 inh -4 and rCAG binder 0.
`C=CCNc1nc2cc(-c3ccccc3OC)sc2c(=O)n1C` gave PRMT1 inh 1, ABHD5 PLIN5 PPI -5 and rCAG binder 6.
Screening Cc1ccc(C)c(OCC(=O)NC(Cc2c[nH]c3ccccc23)C(=O)O)c1 (centres undefined) returned Rtt109 Vps75 -2, ALR H2O2 inh 1, PRMT1 inh 2, ABHD5 PLIN5 PPI 2, LANA-H2A inh 2 and rCAG binder 20.
`CCOc1ccc(S(=O)(=O)NCCC(=O)N2CCN(c3ncccn3)CC2)cc1` gave Rtt109 Vps75 0, PRMT1 inh 0, ABHD5 PLIN5 PPI -5, LANA-H2A inh 0 and rCAG binder -2.
For CCCC(=O)Nc1ccc(C(=O)NNC(=O)c2cccs2)cc1 the results were Rtt109 Vps75 3, ALR H2O2 inh -4, ABHD5 PLIN5 PPI -5 and LANA-H2A inh 1.
Screening CCOC(=O)C[C@H]1c2cc(F)ccc2S(=O)(=O)N1c1ccccc1 returned Rtt109 Vps75 -1, ALR H2O2 inh 4, PRMT1 inh -2, ABHD5 PLIN5 PPI -1, LANA-H2A inh -2 and rCAG binder -1.
For O=C(NNC(=S)Nc1ccc(Cl)cc1)c1cccs1 the results were Rtt109 Vps75 6, ALR H2O2 inh 97*, PRMT1 inh -2, ABHD5 PLIN5 PPI 5, LANA-H2A inh 2 and rCAG binder 10.
`Cc1cc(Oc2ccccc2)nc(-c2ccccc2O)n1` gave Rtt109 Vps75 -9, ALR H2O2 inh -18, PRMT1 inh -2, ABHD5 PLIN5 PPI -11, LANA-H2A inh -1 and rCAG binder 0.
`S=C(NCCc1ccccn1)Nc1ccccc1Cl` gave Rtt109 Vps75 31, ALR H2O2 inh 94*, PRMT1 inh 1, ABHD5 PLIN5 PPI 9, LANA-H2A inh -3 and rCAG binder -2.
For CCOC(=O)C(=O)N1CCC(C(=O)NC2CCCc3ccccc32)CC1 (centres undefined) the results were PRMT1 inh 3 and rCAG binder -1.
For COc1ccc(C)cc1NC(=S)NNC(=O)c1ccccc1Cl the results were Rtt109 Vps75 0, ALR H2O2 inh 77*, PRMT1 inh -5, ABHD5 PLIN5 PPI -7, LANA-H2A inh -3 and rCAG binder 17.
